Source: PubChem BioAssay (NCI)
About 83,000 compounds went through this panel and 20% of them were active in at least one assay; those are over-represented in the sample as a whole.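 Plates (96-well) were seeded with cells, treated with compound at one concentration, and incubated for 48 hours before percent growth was determined.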 Active and inactive are the calls of the source.

tested on: EKVX NSCLC; assay: NCI-60 one-dose screen, 48 h (100 = growth as untreated, 0 = no growth, -100 = all killed); settings: 10 µM unless noted
Experimental: Growth inhibition of the EKVX human Non-Small Cell Lung tumor cell line is measured as a screen for anti-cancer activity. Cells are grown in 96 well plates and exposed to the test compound for 48 hours. Compounds are tested at a single concentration, which is 10^-5 M for most compounds. The reported endpoint is percent growth (GI% or GIPRCNT), where numbers from 0 - 100% represent growth inhibition, and numbers from -100% - 0 represent cell death. For example, a value of 40 represents 60% growth inhibition. A value of 0 means no net growth occurred over the course of the experiment. A value of -40 indicates 40% of cells at the beginning of the experiment died by the end of the experiment. A value of -100 means all cells are dead at the end of the experiment.
NCI-60 Human Tumor Cell Lines Screen was performed using the standard one-dose NCI protocol, which is described in more detail at https://dtp.cancer.gov/discovery_development/nci-60/default.htm.
Compounds with GIPRCNT values below 10 were considered active. Activity score was based on GIPRCNT using the following formula: […]
Score is 0 for GIPRCNT values of 100 or above, 50 for GIPRCNT values of 0, and 100 for GIPRCNT values of -100.

SMILES | growth
Fc1ccc2[nH]cc(-c3nonc3-c3c[nH]c4ccc(Br)cc34)c2c1 | 19.3% (inactive)
O=C1/C(=C/c2ccc(Cl)cc2)COc2ccc(O)c(O)c21 | 51.7% (inactive)
Cc1ccc(Cc2cnc(NC(=O)c3cc(Br)cs3)s2)cc1 | 78.3% (inactive)
CN(C)CCCC1(c2ccc(F)cc2)OCc2cc(-c3cccc4[nH]ccc34)ccc21 (stereo not given) | 44.8% (inactive)
O=C(CCCCCCN1CC(=O)N2[C@H](c3cc(Br)cs3)c3[nH]c4ccccc4c3C[C@H]2C1=O)NO | 75.4% (inactive)
N#CC1=C(c2ccc(Cl)cc2)Nc2c(c(-c3ccc(Cl)cc3)nn2-c2ccccc2)C12C(=O)Nc1ccc(Cl)cc12 (stereo not given) | 38.8% (inactive)
CN(C)CC(=O)Nc1ccc2ncnc(Nc3ccc(Oc4cccc(C(F)(F)F)c4)c(Cl)c3)c2c1 | 28.9% (inactive)
COc1ccc(C2c3sc4c(F)cccc4c3Oc3nc[nH]c(=O)c32)cc1 (stereo not given) | 71.2% (inactive)
COc1ccccc1NC(=O)Cn1cc(CN2CCN(c3ccnc4cc(Cl)ccc34)CC2)nn1 | 92.5% (inactive)
Cn1cc(-c2nc(-c3c[nH]c4ccncc34)cs2)c2ccccc21 | 49% (inactive)
N#Cc1cnc(NCCc2ccncc2)nc1-n1cnc2ccccc21 | 72.6% (inactive)
O=C(/C=C/c1ccccc1)c1cccc(OCCCOc2cccc(C(=O)/C=C/c3ccccc3)c2)c1 | 103% (inactive)
COc1ccc(/C=N/NC(=O)CCN2c3ccccc3Sc3ccccc32)cc1 | 79.7% (inactive)
c1cnc2[nH]cc(-c3csc(-c4cn(CCCN5CCOCC5)c5ccccc45)n3)c2c1 | 47.9% (inactive)
O=C1c2c(c3c4ccccc4[nH]c3c3ccc4ccccc4c23)C(=O)N1CCN1CCCCC1 | 75.5% (inactive)
C=C1C(=O)O[C@H]2[C@H]1CC/C(COC(=O)NCc1ccc(Cn3c(=O)sn(CCI)c3=O)cc1)=C\CC[C@@]1(C)O[C@@H]21 | 91% (inactive)
COCCNC(=O)c1ccc(-c2nc3ccc4[nH]ncc4c3c3c2CCCC3)cc1 | 45.7% (inactive)
CC(C)CCNC(=O)Cn1cccc(NC(=O)OCc2ccccc2)c1=O | 101% (inactive)
O=C(CSc1nc(-c2ccccc2)[nH]c1S(=O)(=O)c1ccccc1)NC1CC1 | 65.1% (inactive)
COc1cc(CNC(=O)/C=C/C=C/c2ccc3c(c2)OCO3)ccc1OCc1cn(-c2ccc(C)c(C)c2)nn1 | 94.1% (inactive)

SMILES | growth
N#Cc1c(-c2ccccc2)cc(-c2ccccc2)n(CCCCCC(=O)Nc2ccccc2N)c1=O | 50.8% (inactive)
CCOC(=O)c1cc(C(=O)c2cc(OC)c(OC)c(OC)c2)n2ccc(-c3ccncc3)cc12 | 101% (inactive)
Cn1cccc1C(=O)C1C(c2cccc([N+](=O)[O-])c2)C2C3CCCCC3CN2C12C(=O)Nc1ccc(Cl)cc12 (stereo not given) | 46.4% (inactive)
CCN1CCN(c2cc(C(=O)Nc3nc(-c4cc(OC)c(OC)c(OC)c4)cs3)cc(C(F)(F)F)c2)CC1 | 64.9% (inactive)
O=C1Nc2ccccc2/C1=C\c1nc(-c2ccccc2)n2ccccc12 | 74.1% (inactive)
CCn1c(SCC(=O)c2ccc(Br)cc2)nnc1-c1ccncc1 | 102% (inactive)
CCCNC(=O)Oc1ccc(/C(=C(/C)Cc2ccc(OC)cc2)c2ccc(OCCCN(C)C)cc2)cc1 | 85.7% (inactive)
CC1Cc2c(Cl)ncnc2N(C)c2ccc(F)cc21 (stereo not given) | 87.6% (inactive)
COc1ccc2c3c([nH]c2c1)C(=O)c1nc(C)ccc1C3=O | 53.6% (inactive)
N#CC1C=CN(CC(N)=O)c2ccc3cccnc3c21 (stereo not given) | 97.9% (inactive)
O=C(/C=C/c1cccs1)c1ccc(Cl)nc1 | 102% (inactive)
COC(=O)c1cc(-c2ccc(OC)cc2)[nH]c1N/N=C/c1c(Cl)cccc1Cl | 20.1% (inactive)
CCCCC[C@@H]1Cc2cc(O)c(C(=O)O)c3c2[C@H](C[C@]2(OC[C@@H](CC(=O)[C@@](C)(CC)C(=O)OC)[C@@H]2C)O3)O1 | 113% (inactive)
O=C(CSc1nc2ccc([N+](=O)[O-])cc2[nH]1)Nc1ccc(F)cc1 | 56.5% (inactive)
COc1ccc(-c2nc(/C=C3\SC(=NCc4ccccc4)NC3=O)c3ccccn23)cc1 | 58% (inactive)
O=C(Nc1ccc(NC(=O)c2cc(=O)[nH]c3ccccc23)cc1)Nc1cccc(C(F)(F)F)c1 | 66.8% (inactive)
Cc1nc2sc(C(=O)Nc3cccc(Cl)c3C)c(N)c2cc1C(=O)c1ccccc1 | 40.5% (inactive)
CCN(CC)CCSc1nc(-c2ccccc2)c(C#N)c(=O)[nH]1 | 91.8% (inactive)
O=C1Nc2ccccc2/C1=C\c1nc(-c2ccccc2F)n2ccccc12 | 47.6% (inactive)
O=C(NCCCCNC(=O)OCc1ccc2c(Cl)cc(Cl)c(O)c2n1)OCc1ccc2c(Cl)cc(Cl)c(O)c2n1 | 91.3% (inactive)
